Source: PubChem BioAssay
ALOX12 inhib – inhibitors of human 12-lipoxygenase (ALOX12); P18054; 150,000 compounds, 0.12% hits; purified 12-hLO, xylenol orange hydroperoxide absorbance; Potency, µM (highest dose often 57.1 µM), for inactives: at the top dose activity change, negative = inhibition, most hits filed as inhibitors; also: potency is read from the fitted curve at half-maximal effect; nearly all actives have a fitted effect of over 55% in size
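Purified human 12hLO (150 nM final) was preincubated with compounds for 15 min at room temperature in 25 mM Hepes pH 7.0, 0.01% Triton X-100, then reacted with 40 uM arachidonic acid for 30 min. Hydroperoxide was detected with ferrous iron/xylenol orange.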
IMPase Li inh – IMPase inhibition in cells with lithium potentiation. CHO-M1 cells, IP1 TR-FRET (IP-One), carbachol + lithium. Potency, µM (top dose mostly 59.4 µM), inactives show top-dose activity, negative = IMPase inhibition, usual class: inhibitors. 210,000 compounds, 0.35% hits. AID 1457;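 also: IP1 builds up when IMPase is blocked and the TR-FRET signal falls; potency is read from the fitted curve at half-maximal effect; plate controls were basal vehicle for no effect and high inhibitor control for full effect; nearly all actives have a fitted effect of over 50% in size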
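Lithium-sensitised IP1 accumulation assay; M1-expressing CHO cells treated 30 min at 37C with compound. Competitive antibody detection by time-resolved FRET followed a 10 min room-temperature lysis step.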
IMPase cell inh – membrane-permeable compound that blocks inositol monophosphatase. P97697. CHO-M1 cells, IP1 accumulation, HTRF TR-FRET ratio. inhibition (IP1 accumulation), % at 46.1 µM. 120,000 tested, under 10 active. AID 901; active = well fitted curve in the direction sought with a large enough effect in the signal ratio, not every such curve was filed as active; inconclusive = small, poorly fitted or top-dose-only effect, or a change in a side signal; inactive = no such curve, though single readings can be large or run the other way; the % refers to the signal ratio;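 also: cells stimulated with carbachol in lithium chloride buffer; plate controls were DMSO basal wells for no effect and reference inhibitor wells for full effect; higher means more IMPase inhibition seen as more IP1 and lower FRET ratio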
Target sequence (P97697 whole entry, looked up): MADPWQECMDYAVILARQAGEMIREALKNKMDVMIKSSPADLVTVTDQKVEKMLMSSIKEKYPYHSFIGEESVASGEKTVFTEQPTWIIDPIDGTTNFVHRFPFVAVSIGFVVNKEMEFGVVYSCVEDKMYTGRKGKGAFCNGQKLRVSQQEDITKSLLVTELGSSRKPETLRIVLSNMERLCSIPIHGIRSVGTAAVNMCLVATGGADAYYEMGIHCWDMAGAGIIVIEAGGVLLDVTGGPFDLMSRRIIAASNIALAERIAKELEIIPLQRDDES
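Carbachol-driven Gq signalling in CHO-M1 cells (2000/well) generates IP1. Compounds that block IMPase raise IP1 and so reduce the FRET signal from Eu-anti-IP1 and d2-IP1 after a 10 min room-temperature lysis.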
HPGD inh – inhibitors of human 15-hydroxyprostaglandin dehydrogenase (HPGD). Potency, µM, inactives show top-dose activity change, negative = inhibition, most hits filed as inhibitors. AID 894. 150,000 compounds, 4.3% hits. purified HPGD, NADH fluorescence kinetic, PGE2 substrate. P15428; active = well fitted inhibition curve with a large enough effect, not every such curve was filed as active; inconclusive = small, poorly fitted or top-dose-only effect, or another doubt; inactive = no such curve, though single readings can be large or run the other way; also: potency is read from the fitted curve at half-maximal effect
Target sequence (P15428 whole entry, looked up): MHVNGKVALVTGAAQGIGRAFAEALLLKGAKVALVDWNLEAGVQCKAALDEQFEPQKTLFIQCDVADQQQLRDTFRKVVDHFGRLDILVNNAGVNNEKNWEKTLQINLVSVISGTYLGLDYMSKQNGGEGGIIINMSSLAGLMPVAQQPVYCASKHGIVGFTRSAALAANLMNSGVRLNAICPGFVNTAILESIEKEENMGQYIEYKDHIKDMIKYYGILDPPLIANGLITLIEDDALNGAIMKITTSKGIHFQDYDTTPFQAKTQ
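20 nM HPGD preincubated 15 min at room temperature with compound in 50 mM Tris-HCl pH 8, 0.01% Tween 20. Started with 1 mM NAD+ and 30 uM prostaglandin E2; NADH fluorescence (360/450 nm) read 5 times over 30-s intervals, last minus first.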
15-hLO-2 inh – inhibitors of human 15-lipoxygenase 2 (ALOX15B). 110,000 compounds, 0.56% hits. Potency, µM (highest dose often 57.1 µM), without a hit: top-dose activity change, negative = inhibition, most hits filed as inhibitors. O15296. purified 15hLO-2, xylenol orange hydroperoxide absorbance; also: potency is read from the fitted curve at half-maximal effect; nearly all actives have a fitted effect of over 60% in size
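Enzyme 50 nM, AA 45 uM, 25 mM Hepes pH 7.5 + 0.01% Triton X-100; cpd preinc 15 min RT, rxn 90 min RT; stop/detect with 200 uM XO + 300 uM Fe(II) in 50 mM H2SO4, 30 min; A573/A405.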
PNC inhibitor – blocks assembly of the perinucleolar compartment | PC3M PTB-GFP, PNC prevalence imaging, 16 h; active compounds read low | activity change (PNC), negative = inhibition, % at 10 µM | 140,000 compounds, 3.1% hits;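 active = readout at or below -70, meaning at least 70% loss of cells showing the perinucleolar compartment, a nuclear body marking cancer cells; inconclusive = readout between -30 and a set limit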;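 also: plate controls were DMSO wells for no effect and camptothecin positive control wells for full effect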
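Compounds are pinned in duplicate onto adhered PC3M cells stably expressing GFP-tagged PTB and incubated 16 h at 37 C. Cells are then fixed, nuclei stained with Hoechst, and PNC-positive cells counted.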
The depositor's hits bear a star; ? = inconclusive; nt = not tested or not shown; ! = a repeat was not active; [ ] = another dose, or the depositor's remark. Only some compounds are listed: those with a hit (about 5.4% of all), similar ones and a draw of the others. Unless noted, calls follow the shape of the dose curve; as a rule, active = well fitted curve in the direction sought with a large enough effect; inconclusive = small, poorly fitted or top-dose-only effect, or another doubt; inactive = no such curve, though single readings can be large; an effect the other way counts as inactive or inconclusive. Unless noted, % is scaled to controls: 0 for no effect and ±100 for the full control effect.

SMILES	ALOX12 inhib	IMPase Li inh	IMPase cell inh	HPGD inh	15-hLO-2 inh	PNC inhibitor
CCOC(=O)c1c(NC(=O)COc2ccc(Cl)cc2Cl)sc2c1CCCCC2	nt	nt	1.3	nt	nt	nt
CCC(=O)NCc1cc(-c2nn(C)c(=O)c3ccccc23)ccc1C	0.2%	20.1%[38.3 µM]	-1.8	-29.8%	-6.2%	-29.4
C=CCn1c2ccccc2c2nnc(SCCCn3c(=O)[nH]c4ccccc43)nc21	0.5%	12.7%	14.2	14.1µM*	-13.5%	3.4
COc1cccc(CN(C)C(=O)c2ccc3nccnc3c2)c1	3.1%	22.3%[38.3 µM]	9.8	28.2µM*	5.4%	22.7
CCN(CC)C(=S)NC(=O)c1ccc(OC)c(Br)c1	-0.9%	2.0%	nt	-17.1%	nt	32.5
O=C(c1ccccc1)c1ccc(C(=O)N2CCOCC2)cc1	-0.2%	-5.4%[38.3 µM]	-1.2	7.94µM*	-2.8%	-29.5
O=C(O)C1CC(=O)N(CCC23CC4CC(CC(C4)C2)C3)C(=Nc2ccccc2)S1 (centres undefined)	-19.1%	nt	nt	-16.2%	nt	nt
CC(=O)[C@]1(O)Cc2c(O)c3c(c(O)c2[C@@H](O[C@H]2C[C@H](N)[C@H](O)[C@H](C)O2)C1)C(=O)c1c(O)cccc1C3=O	-4.3%[0.00818 µM]	31.1%	nt	-2.9%	24.1%[0.0915 µM]	nt
CC(/C=N/n1c(-c2ccco2)n[nH]c1=S)=C\c1ccco1	-14.2%	3.4%	-1.9	14.1µM*	nt	61.6
O=c1c(CCc2ccccc2)nc2cnc(N3CCNCC3)nc2n1-c1ccccc1	nt	6.7%	nt	nt	1.4%	nt
Cc1ccc(-c2nnc(CSc3nc4cc5c(cc4cc3C)OCO5)o2)cc1	-13.2%	-2.5%[38.3 µM]	5.4	17.8µM*	5.4%	32.8
CCOC(=O)C1CCCN(C(=O)C(C)Oc2ccc(Cl)cc2Cl)C1 (centres undefined)	-6.8%	28.8%[38.3 µM]	-4.8	-7.2%	1.5%	12.9
Cc1ccc(NC(=O)c2ccc(-c3nn(C)c(=O)c4ccccc34)cc2)c(C)c1	-2.4%	9.4%[38.3 µM]	16.6	12.6µM*	-5.7%	19.8
COc1ccc(Cl)cc1-c1n[nH]c(=S)n1C1CCCCC1	-20.1%	0.9%[38.3 µM]	-10.6	10µM*	?	43.6
COc1ccc2ccc(=O)oc2c1CC=C(C)C	-0.3%	7.0%	nt	-10.8%	4.1%	43.1
N[C@@H](Cc1ccnnc1)C(=O)O	-4.5%[11.4 µM]	-7.6%	nt	-10.2%	2.4%[11.4 µM]	nt
CCC(Sc1nc(-c2ccccc2)c(C#N)c(=O)[nH]1)C(=O)Nc1nnc(C)s1 (centres undefined)	2.8%	3.16µM*	?	?	-3.7%	?
CN(C)c1ccc(NC(=O)CCSc2nc(-c3ccco3)cc(C(F)(F)F)n2)cc1	nt	nt	1.4	nt	nt	nt
COc1ccc(-c2nsc(SCC(=O)Nc3cc(C)on3)n2)cc1	0.0%	19.0%[38.3 µM]	-11.0	25.1µM*	-12.2%	?
COc1cc(OC)c(N(C)C(=O)c2cn(C3CCCC3)c(=O)c3c2c2ccccc2n3C)cc1Cl	nt	nt	7.3	nt	nt	nt
O=C1c2ccccc2-c2ccc(N=[N+]([O-])c3ccc4c(c3)C(=O)c3ccccc3-4)cc21	2.2%[11.4 µM]	-7.1%	nt	-10.5%	-1.8%[11.4 µM]	nt
CCNc1ncc2nc(-c3ccc(Cl)cc3)c(=O)n(Cc3cccc(OC)c3)c2n1	nt	?	nt	nt	-3.6%	nt
O=C(CN1CCN(c2ccccn2)CC1)N1c2ccccc2Sc2ccc(C(F)(F)F)cc21	?	23.9%[38.3 µM]	23.9	-14.9%	8.0%	-113.7*
O=C(NNc1nc2cc3c(cc2s1)OCO3)c1ccc(F)cc1	-11.3%	6.6%	nt	25.1µM*	nt	-118.9*
Cc1ccc(NC(=O)Cn2c(-c3ccc4c(c3)OCO4)cn(-c3ccccc3)c2=O)cc1	nt	nt	1.2	nt	nt	nt
CCc1cc(C(C)=O)c(O)cc1OCCCCCC(C)(C)c1nn[nH]n1	-3.6%	4.5%	nt	20µM*	4.1%	nt
COc1cc2ccc(=O)oc2cc1O	-3.8%	10µM*!	-25.8	?	0.3%	nt
CC1(C)CC(NC(=O)C23CCC(C)(/C(=N/O)C2)C3(C)C)CC(C)(C)N1 (centres undefined)	3.0%	-8.8%[38.3 µM]	1.1	-8.7%	0.2%	-118.3*
